# Most compounds without a hit are left out; they make up all but 2.1% or so of the library.
# PfM18AAP inh-1: PfM18AAP enzyme inhibition; 290,000 compounds, 1.2% hits; AID 1822; recombinant PfM18AAP, H-Glu-NHMec fluorogenic cleavage; inhibition, % at 7.35 µM;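 active means inhibition above the campaign mean inhibition over all tested compounds plus 3 SD, cut at about 28% in these data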;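 further: 0% = plate median of test compound wells and 100% = 2 mM ZnCl2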
# CTSL1 counter-1: cathepsin L1 inhibition, PFM18AAP counter-screen; AID 1906; inhibition, % at 5.96 µM; 300,000 compounds, 0.49% hits; recombinant F. hepatica cathepsin L1, Z-Leu-Arg-MCA fluorescence;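 active means inhibition above the mean of all tested compounds plus 3 SD, set per screening campaign, cut at about 17% in these data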;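 further: 0% = plate median of test compound wells and 100% = 1 µM Z-Phe-Ala-diazomethylketone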
# Rin1 Abl inh: human Rin1-Abl interaction inhibition. P00519+Q13671. TR-FRET Rin1/Abl binding, biochemical. inhibition, % at 7.35 µM. 360,000 compounds, 0.4% hits; in the data active means inhibition above about 5%, passing the limit was not always enough
# Calb FLC: C. albicans growth modulation with fluconazole. AID 1979. growth inhibition, % (concentration not given with the values). 300,000 compounds, 0.57% hits. C. albicans CaCi-2 (fluconazole-resistant clinical isolate) + fluconazole, Alamar Blue growth, 48 h;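 active means growth inhibition above about 58% in most replicates, limit read from the data, passing the limit was not always enough; inconclusive means exactly half the replicates above a set limit; inactive means most replicates below a set limit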;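 further: all wells also contain fluconazole at 8 µg/ml as a sub-toxic cotreatment; 0% = median of DMSO wells and 100% = median of geldanamycin control wells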
# PfM18AAP inh-2: confirmation of Plasmodium falciparum M18 aspartyl aminopeptidase inhibitors; shares compounds with PfM18AAP inh-1; recombinant PfM18AAP, H-Glu-NHMec fluorogenic cleavage; inhibition, % at 7.35 µM; 2,400 compounds, 28% hits;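 active means mean inhibition over replicate wells above the hit cutoff set for the earlier primary screen, cut at about 29% in these data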;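 further: 0% = median of test compound wells and 100% = 2 mM ZnCl2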
# CTSL1 counter-2: Cathepsin L (human) inhibition, confirmation | shares compounds with PfM18AAP inh-1 | purified cathepsin L1, Z-Leu-Arg-MCA fluorescence | inhibition, % at 5.96 µM | 2,400 tested, under 10 active | AID 2178;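 active means average inhibition across replicates above the hit cutoff set in the earlier primary screen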;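 further: 0% = median of test compound wells and 100% = Z-Phe-Ala-diazomethylketone 1 µM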
# Active calls of the source: *; ? = inconclusive; . = not tested or not shown.
SMILES,PfM18AAP inh-1,CTSL1 counter-1,Rin1 Abl inh,Calb FLC,PfM18AAP inh-2,CTSL1 counter-2
Cc1sc2ccccc2[n+]1CC(=O)c1ccccc1,52.1*,3.7,-0.3,-2.0,11.1,-0.3
c1ccc(NCn2cncn2)nc1,87.1*,1.1,-0.1,3.2,65.8*,3.3
O=C(/C=C/c1cccs1)N1CCN(c2ccc(O)cc2)CC1,44.6*,2.9,-2.5,-3.2,-10.2,4.9
Cc1cc(C)cc(NCc2cc3c(cc2[N+](=O)[O-])OCO3)c1,14.3,3.4,4.2,1.4,.,.
Cc1ccc(-n2cccn2)c(CN2CCCC(CNC(=O)c3ccc(F)cc3)C2)c1 (centres undefined),-3.4,0.7,3.1,-4.5,.,.
CCC(=O)NNc1nc2c(F)cc(F)cc2s1,44.2*,2.2,3.9,5.5,13.1,-4.0
Cc1cc(NNC(=O)Nc2cccc(Cl)c2)nc2c1c(C)nn2C,39.0*,2.3,.,2.6,27.8,2.8
CCOC(=O)c1sc(NC(=O)Cc2ccc(C)cc2)nc1C,2.5,4.4,3.4,14.1,.,.
CCOC(=O)CC1Sc2ccccc2NC1=S (centres undefined),36.6*,-0.5,-0.6,0.3,-16.0,7.5
O=C(O)C1CC=CCC1C(=O)NC1CCCCC1 (centres undefined),-4.5,-0.8,1.5,-8.3,.,.
Nn1c(SCC(=O)Nc2ccccc2F)nnc1C1CCCCC1,-6.8,-1.7,0.0,?,.,.
C/C(=N\Nc1ccc(Cl)c(C(=O)O)c1)c1cccc([N+](=O)[O-])c1,35.9*,1.4,-0.2,-5.2,-1.3,4.7
CSC1=NS(=O)(=O)c2c(C)nn(C)c2S1,56.8*,-2.6,0.6,1.0,-14.1,-6.2
Cc1cccc(-n2cc(-c3ccccc3)[nH]c2=S)c1,39.5*,-2.4,0.3,-23.0,12.6,4.3
CCCNC(=S)N1CCC(C(=O)c2ccc(F)cc2)CC1,2.1,-5.2,-0.5,-0.4,.,.
O=C1C=C(Nc2ccc(F)cc2)c2ccccc2C1=O,.,.,-6.1,.,.,.
CC1CCc2nc3sc4c(c3c(N)c2C1)CCCC4 (centres undefined),4.9,-4.8,0.8,?,.,.
O=C(NCCCN1CCOCC1)c1sc2cc([N+](=O)[O-])ccc2c1Cl,59.2*,-5.1,-4.9,0.1,33.4*,-2.5
Cc1ccc(/C=C/C(=O)N2CCN(S(=O)(=O)c3ccc(C)c(C)c3)CC2)o1,-109.3,5.6,-2.4,-0.6,.,.
Clc1cnc(N/N=C/c2ccco2)c(Cl)c1,47.1*,2.2,1.9,-0.4,-29.5,-5.5
CCN(CCCNC(=O)CCNC(=O)Cn1cnc2ccccc2c1=O)c1cccc(C)c1,53.3*,-0.6,0.2,3.6,-25.3,-1.6
CCN1CCN(c2ccc(NC(=O)c3cccc(F)c3)cc2Cl)CC1,-5.5,-1.7,0.8,28.8,.,.
CCN(CC(=O)Nc1ccc2c(c1)OCCO2)C(=O)/C=C/c1cccc(Br)c1,.,10.5,1.5,5.3,.,.
CCOC(=O)c1oc2c(O)c(O)ccc2c(=O)c1-c1nncn1-c1ccccc1,46.1*,-0.1,1.3,0.8,26.0,5.0
O=C(NNc1nc2cc3c(cc2s1)OCO3)c1ccc(F)cc1,42.1*,-4.8,-1.5,-8.0,5.5,-1.9
SMILES,PfM18AAP inh-1,CTSL1 counter-1,Rin1 Abl inh,Calb FLC,PfM18AAP inh-2,CTSL1 counter-2
O=C(Nc1ccc(F)c(Cl)c1)N1CCCCCC1,5.7,1.3,-0.1,-1.5,.,.
COc1ccc(/C=C(\C#N)C(=O)C(C)(C)n2cncn2)cc1,58.7*,-3.0,-2.1,-16.2,-8.5,-2.0
CCOc1ccc2c(c1)-c1c(ssc1=S)C(C)(C)N2C,33.5*,0.6,-1.4,4.2,-25.1,-2.1
CCC(=O)Nc1c(C#N)c2nc3ccccc3nc2n1-c1ccc(C)cc1,.,.,1.4,.,.,.
CC1CCC(C(C)C)C2=C1C(C#N)(C#N)C(C#N)(C#N)C(c1ccccc1)N2 (centres undefined),35.8*,2.3,-3.5,4.6,-32.4,-1.7
CCN1CCc2nc3sc(C(=O)N4CCc5ccccc5C4)c(N)c3cc2C1,34.6*,-3.4,-5.9,-16.7,-9.7,-0.9
CCN=c1scc(-c2ccco2)n1/N=C/c1ccc(O)cc1,-4.2,2.2,4.4,-9.3,.,.
CC(=O)N1CCN=C1SCc1cccc(Cl)c1,-9.6,6.8,3.2,-1.9,.,.

# Screening data as filed in PubChem BioAssay.
